# High-throughput results deposited in PubChem by The Scripps Research Institute Molecular Screening Center.
# Most compounds without a hit are left out; they make up all but 0.86% or so of the library.
# TLR4-MyD88 BLA = inhibitors of TLR4-MyD88 association in cells, primary screen, cell-based, HeLa CL3-4, BLA complementation, FRET ratio | Toll-like receptor 4 (Homo sapiens) + Myeloid differentiation primary response protein … | HeLa CL3-4 TLR4/MyD88 BLA complementation | inhibition, % at 8.4 µM | hit rate 0.18% among 200,000; in the data active means inhibition above about 25%;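 further: 0% = vehicle and 100% = reference inhibitor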
# IDE act = human IDE activators in live cells, primary screen, fluorescence polarization, HEK cells, FAbeta-B substrate; Insulin-degrading enzyme (Homo sapiens), P14735; FAbeta-B cleavage; 0% vehicle, 100% cell-free pure enzyme wells; activation, % at 5.96 µM; hit rate 0.073% among 340,000; AID 493087, 2011;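 active means activation above the mean of all tested compounds plus 3 SD, set per screening campaign, cut at about 17% in these data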
# Target sequence (P14735 whole entry, looked up): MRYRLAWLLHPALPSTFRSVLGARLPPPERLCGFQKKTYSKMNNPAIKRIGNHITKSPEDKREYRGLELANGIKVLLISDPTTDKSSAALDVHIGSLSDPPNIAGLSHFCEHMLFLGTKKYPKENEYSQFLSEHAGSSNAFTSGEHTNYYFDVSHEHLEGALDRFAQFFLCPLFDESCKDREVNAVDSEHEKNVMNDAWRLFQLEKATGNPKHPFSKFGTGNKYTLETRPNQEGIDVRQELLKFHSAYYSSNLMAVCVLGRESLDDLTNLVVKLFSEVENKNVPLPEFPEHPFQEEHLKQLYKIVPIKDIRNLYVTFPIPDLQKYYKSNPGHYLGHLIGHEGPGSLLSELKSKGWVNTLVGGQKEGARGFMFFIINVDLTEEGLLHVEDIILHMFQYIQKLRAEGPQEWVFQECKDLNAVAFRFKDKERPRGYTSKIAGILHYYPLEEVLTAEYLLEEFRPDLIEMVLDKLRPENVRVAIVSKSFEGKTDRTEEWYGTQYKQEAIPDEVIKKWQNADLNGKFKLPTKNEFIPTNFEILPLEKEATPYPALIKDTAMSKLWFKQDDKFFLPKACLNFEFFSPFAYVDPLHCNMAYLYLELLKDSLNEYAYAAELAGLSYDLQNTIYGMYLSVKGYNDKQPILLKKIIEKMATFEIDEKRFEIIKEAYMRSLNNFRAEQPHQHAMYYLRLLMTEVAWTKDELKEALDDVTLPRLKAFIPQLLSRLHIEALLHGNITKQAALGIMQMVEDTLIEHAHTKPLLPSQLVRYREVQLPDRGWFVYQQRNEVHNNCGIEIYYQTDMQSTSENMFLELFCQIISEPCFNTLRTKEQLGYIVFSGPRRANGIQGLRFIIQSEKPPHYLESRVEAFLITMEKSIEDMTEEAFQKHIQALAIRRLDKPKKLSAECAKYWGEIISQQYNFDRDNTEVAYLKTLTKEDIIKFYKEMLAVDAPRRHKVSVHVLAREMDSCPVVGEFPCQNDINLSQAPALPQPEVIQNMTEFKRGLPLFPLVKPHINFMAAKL
# TLR9-MyD88 inh = inhibitors of TLR9-MyD88 association in cells, primary screen, cell-based, CHO, BLA complementation, fluorescence. CCF4 FRET ratio. Toll-like receptor 9 (Homo sapiens) + Myeloid differentiation primary response protein …. inhibition, % at 4.98 µM. hit rate 0.21% among 340,000. AID 504734, 2011;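 active means inhibition above the mean over all tested compounds plus 3 SD, cut at about 21% in these data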;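 further: 0% = DMSO only wells and 100% = clavulanate BLA inhibitor control wells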
# IDE cell inh = human IDE inhibitors in live cells, primary screen, fluorescence polarization, HEK cells, FAbetaB substrate. Insulin-degrading enzyme (Homo sapiens), P14735. hit rate 0.41% among 320,000. FAbetaB cleavage. inhibition, % at 5.59 µM;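 active means percent inhibition above the average of all tested compounds plus 3 SD, set per screening campaign, cut at about 16% in these data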;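 further: IDE supplied by intact live HEK cells; FP after avidin binding of uncleaved biotin substrate so inhibition keeps polarization high; 0% = DMSO wells and 100% = 60 µM reference IDE inhibitor Ii1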
# NOD2 RIPK2 PPI = NOD2-RIPK2 binding disruptors in cells, primary screen, fluorescence, CHO cells, BLA complementation; Receptor-interacting serine/threonine-protein kinase 2 (Homo sapiens), O43353; CCF4 ratio; inhibition, % at 4.98 µM; hit rate 0.38% among 360,000; AID 624267, 2012; in the data active means inhibition above about 21%;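 further: 0% = vehicle only and 100% = reference blocker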
# TLR4 MyD88 cnf = TLR4-MyD88 association inhibitors, retest, confirmation, cell-based, HeLa CL3-4, BLA complementation, FRET ratio | shares compounds with TLR4-MyD88 BLA | inhibition, % at 8.4 µM | CCF4 FRET ratio | hit rate 50% among 350;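 active means mean inhibition across three repeat runs above about 25% carried over from the earlier screen, limit read from the data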;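 further: plate controls were DMSO only for no effect and clavulanic acid blocking BLA at full dose for full effect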
# BLA inhibitor ct = inhibits beta-lactamase activity, counter-screen to TLR4-MyD88 binding inhibitors; shares compounds with TLR4-MyD88 BLA; hit rate 63% among 350; inhibition, % at 8.4 µM; HeLa BLA reporter, CCF4 FRET ratio;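 active means mean inhibition over three repeats above about 26% taken from the earlier screen, limit read from the data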;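 further: HeLa cells stably expressing beta-lactamase reporter as counterscreen for TLR4-MyD88 inhibitors; 0% = DMSO and 100% = clavulanic acid full inhibition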
# Starred values were filed as active, the others as inactive; x = not tested or not shown.
SMILES,TLR4-MyD88 BLA,IDE act,TLR9-MyD88 inh,IDE cell inh,NOD2 RIPK2 PPI,TLR4 MyD88 cnf,BLA inhibitor ct
O=C(COC(=O)CCSc1ccccc1)Nc1ccccc1,x,-1,-4,0,-11,x,x
COc1ccc(N2C(=O)CC(Cc3ccccc3)C2=O)cc1 (stereo not drawn),-16,5,7,6,-2,x,x
Fc1ccc(COc2ccccc2CNCc2ccncc2)cc1,-17,-14,5,17*,6,x,x
CC(OC(=O)c1c2c(nc3ccccc13)/C(=C\c1ccc3c(c1)OCO3)CCC2)C(=O)Nc1ccc(S(N)(=O)=O)cc1 (stereo not drawn),12,26*,5,x,4,x,x
CC(=O)C1=NOC2C(=O)N(c3ccc(Cl)cc3)C(=O)C12 (stereo not drawn),x,-1,-5,-1,-1,x,x
COc1ccc(OC)c(NC(=O)NC2CCCc3ccccc32)c1 (stereo not drawn),x,0,3,2,-15,x,x
CCCCn1c(CN2CCN(C(=O)OCC)CC2)nc2c1c(=O)[nH]c(=O)n2C,-7,1,-7,-1,7,x,x
Cc1ccc(S(=O)(=O)NC(C(=O)Oc2ccc3c(C(F)(F)F)cc(=O)oc3c2)c2ccccc2)cc1 (stereo not drawn),38*,-1,3,12,0,31*,62*
Cc1n[nH]c(C)c1NC(=O)c1cc([N+](=O)[O-])ccc1Cl,27*,2,-8,-2,2,-6,5
COc1cc(OC)cc(C(=O)N2CCN(C(=O)COc3ccc4ccccc4c3)CC2)c1,19,-6,-5,1,9,x,x
Cn1nc(-c2ccccc2)c2nc3ccccc3nc21,28*,-3,9,1,16,22,44*
O=C(Cn1ncc(Cl)c(Cl)c1=O)N1CCc2ccccc21,27*,-4,14,x,21,24,5
C=CCNc1sc(C(=O)c2ccc(Br)s2)c(N)c1C#N,37*,2,-3,-5,-3,20,55*
Oc1ccc2ccccc2c1/C=N/Nc1nnc(-c2ncc[nH]2)c2ccccc12,33*,-4,-6,0,1,22,50*
Cn1c(-c2ccc(C=O)s2)nc2c3ccccc3c3ccccc3c21,47*,-5,1,3,8,40*,61*
O=C1c2cccc3c([N+](=O)[O-])ccc(c23)C(=O)N1c1nccs1,93*,-6,79*,23*,89*,92*,114*
COc1ccc(/C=C2\Oc3cc(OCC(=O)N4CCC(C(=O)O)CC4)ccc3C2=O)c(OC)c1OC,x,23*,3,-15,-1,x,x
CCN(CC)c1ccc(/C=C(\C#N)c2nc(-c3cccs3)c(NC(C)=O)s2)cc1,28*,x,x,x,x,28*,51*
Cc1ccc(/C=C2\CCC3=C2OC(N)=C(C#N)C3c2ccc(C)cc2)cc1 (stereo not drawn),34*,-44,11,56*,11,29*,66*
CN(C)CCCN(C(=O)COc1ccccc1)c1nc2ccc(F)cc2s1,3,3,5,-4,8,x,x
Cc1ccc(C(=O)NCC(=O)OCCOc2cccc(Cl)c2)cc1,x,0,0,-6,-3,x,x
CC1CCN(Cc2ccc(-c3nn[nH]n3)cc2)CC1,27*,-3,-19,3,-2,-5,4
COc1ccc2nc(/C(C#N)=C\c3ccc(C(=O)O)cc3)[nH]c2c1,27*,-2,16,9,16,13,27*
O=C(NCc1ccc(OC(F)(F)F)cc1)c1cccc2c1C(=O)c1ccc(N3CCC(Cc4ccccc4)CC3)cc1S2(=O)=O,x,5,6,3,5,x,x
Nc1cc(=O)[nH]c(=O)n1CCCc1ccccc1,x,5,-3,-7,-4,x,x
SMILES,TLR4-MyD88 BLA,IDE act,TLR9-MyD88 inh,IDE cell inh,NOD2 RIPK2 PPI,TLR4 MyD88 cnf,BLA inhibitor ct
CC1CCCCN1C(=S)NC(=O)c1cccs1 (stereo not drawn),x,1,-6,2,6,x,x
CCCCCCCCCCOC(=O)Cn1c(COc2ccccc2C)[n+](C)c2ccccc21,x,17,14,2,22*,x,x
O=C(NCCCc1ccccc1)c1ccccc1,26*,2,-2,6,-11,-9,-3
COc1ccc(/C=C/C(=O)Nc2cc(C(F)(F)F)ccc2Cl)cc1OC,4,-9,-23,9,3,x,x
COc1ccc(Cn2cnc3c([N+](=O)[O-])c(C)c(C)cc32)cc1,-1,0,3,2,-1,x,x
Cc1ccc(Nc2ncc3c(n2)CC(C)CC3=O)c(C)c1 (stereo not drawn),x,2,-8,11,-9,x,x
COCCn1cnc2c1c(=O)n(Cc1cc(C(C)=O)ccc1OC)c(=O)n2Cc1ccccc1,x,4,2,0,-14,x,x
COc1ccc(Cc2c(-c3ccc(F)cc3)nc3ccc(Cl)cn23)c(C)c1,x,x,x,x,10,x,x
COc1ccc(S(=O)(=O)Nc2ccc3c(c2)OCO3)cc1C(=O)O,1,3,1,-1,-5,x,x
CC(C)(C)CC(=O)Nc1ccc(-c2nnc3n2CCCCC3)cc1,x,-5,-4,4,-9,x,x
CCCc1nc2sc3c(SCC(=O)NCc4ccco4)ncnc3c2c2c1CCC2,-4,-9,8,-1,-3,x,x
Cc1ccc(C)c(C(=O)CCC(=O)O)c1,x,-6,-14,2,-6,x,x
O=C1CC(c2cccc([N+](=O)[O-])c2)c2cc3c(cc2N1)CCC3 (stereo not drawn),2,-1,-11,1,-11,x,x
CCN1CCN(C(=O)C2CCN(Cc3cc(Cl)ccc3O)CC2)CC1,12,-3,-7,1,0,x,x
O=C(CCCc1ccccc1)c1ccc2c(c1)OCCO2,25*,-5,-7,1,2,-2,1
COc1ccc(-c2nc(C#N)c(NCCN(C)C)o2)cc1,27*,6,-1,1,4,-7,3
O=[N+]([O-])c1ccc(N/N=C/c2cn(-c3ccccc3)nc2-c2ccccc2)cc1,38*,2,14,5,10,38*,75*
CC(O)CN(Cc1cccc(Cl)c1)CC(C)O (stereo not drawn),28*,6,8,x,-3,-5,4
CN(C)c1ccc(/C=N/N=C/c2ccccc2O)cc1,37*,2,20,1,-6,58*,53*
